# WT yeast gro inh – growth inhibition of WT strain, primary screen, mitochondrial fusion inhibitor project, WT and mutant strains, chemical genetic. mitochondrial fusion phenotypic screen. inhibition, % at 10 µM. 190,000 tested, 2.1% active; in the data active = inhibition above about 58%; tested in S. cerevisiae
# Autophagy HCS – autophagy modulators in MEF cells, primary screen, imaging, high-content, MEF GFP-LC3; MEF GFP-LC3 puncta imaging; test concentration mostly 10 µM; calls only at 10 µM (by protocol); 190,000 tested, 0.98% active;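 active = percentage of spot-positive cells more than 3 SD above its plate mean, without a fluorescence outlier flag or 80% toxicity; inconclusive = no clear call, values can overlap the other calls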;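 also: spot-positive cell cutoff set from DMSO-treated cells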
# INS promoter inh – inhibitors of insulin promoter-driven GFP, primary screen, imaging, TRM-6 cells (human fetal islet line), eGFP reporter, cell count. reporter expression induced with tamoxifen. 130,000 tested, 0.9% active. inhibition, % at 2 µM;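 active = inhibition above the mean plus 3 SD, with well images judged a real hit on visual review, cut at about 60% in these data, passing the limit was not always enough; inconclusive = inhibition over the cutoff but images rejected on review; inactive = inhibition not above the cutoff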
# Lmaj promast – Leishmania major promastigote growth inhibition, primary screen; Leishmania major promastigotes, resazurin fluorescence viability; inhibition, % at 10 µM; 200,000 tested, 9% active; AID 1063, 2008; in the data active = inhibition above about 50%;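 also: promastigotes grown with compound for 44 hours at 28 °C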
# Ins promoter up – insulin promoter activators in MIN6 cells, imaging, high-content screening, mouse beta cells; MIN6 insulin promoter-GFP reporter; hits give high values; z-score at 5 µM; 190,000 tested, 0.3% active;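 active = z-score above 3 at 5 µM with at least 500 cells counted in the well; inconclusive = wells under 500 cells, flagged as cytotoxic or low count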
# * marks the source's active call; other numbers are inactive results; i = inactive; ? = inconclusive; / = no result shown; + = active, no number. The list is not random: actives were taken first. Their share in the collection is about 11%.
SMILES,WT yeast gro inh,Autophagy HCS,INS promoter inh,Lmaj promast,Ins promoter up
COc1cc(C2NC(=O)CS2)cc(OC)c1OC (configuration not stated),-4.1,i,-18.8,86.4*,0.1
CNC(=O)CSc1cn(CC(=O)N(C(C)C)C(C)C)c2ccccc12,-11.4,i,/,16.4,0.97
COC(=O)c1sc2ccccc2c1-n1cccc1C(=O)C(=O)Nc1ccc(F)cc1,21.7,i,54.0,3.2,5.4*
O=C(COc1cccc(F)c1)N1c2ccccc2Sc2ccccc21,52.1,i,78.6*,4.1,-1.37
CCOC(=O)Cc1csc(NC(=O)COc2cc(C)cc(C)c2)n1,-1.5,i,-48.1,-8.6,/
CN1CCN(NC(=O)CSc2ccc(Cl)cc2Cl)CC1,-7.5,i,27.3,-8.2,0
Cc1ccc2nc(N/C(N)=N/S(=O)(=O)c3ccc([N+](=O)[O-])cc3)nc(C)c2c1,3.1,i,3.7,98.7*,-0.87
CS(=O)(=O)N1CCN(c2ncnc3c2cnn3-c2ccccc2)CC1,-19.4,i,/,-6.7,-0.13
COC(=O)c1cn(C(=O)c2ccc(C)cc2C)c2ccccc12,60.5*,i,/,15.0,0.71
O=S(=O)(Nc1ccc(N=Nc2ccc(O)c3ccccc23)cc1)c1ccccc1,58.8*,i,-47.4,85.9*,/
O=[N+]([O-])c1cc(/C=N/N/C(=N/c2ccccn2)c2ccccn2)ccc1O,5.5,i,/,51.6*,0.07
CN(C)CC(C)(C)CNC(C(=O)Nc1ccc(Cl)cc1C(F)(F)F)c1ccccc1 (configuration not stated),-3.8,i,/,15.7,-0.01
O=C(CNC(=O)c1cccc(F)c1)N/N=C/c1cc(Br)ccc1OC(=O)/C=C/c1ccco1,16.2,i,-18.5,84.4*,-8.62
CC(=O)c1ccc(OCC(=O)c2ccc(-c3ccccc3)cc2)cc1,17.5,i,11.1,59.5*,0.08
Cc1ccccc1CS(=O)(=O)c1nnc([C@H](CC(C)C)NC(=O)OC(C)(C)C)o1,75.1*,i,41.9,-5.0,-0.2
Cc1ccc(N(C(=O)CCC(=O)Nc2cc(C)on2)C(C(=O)NC2CCCC2)c2cccs2)cc1 (configuration not stated),18.6,i,-37.1,54.0*,-0.9
C=CCSC1=C(C#N)C(c2ccccc2Cl)C(C(=O)c2cccs2)C(O)(C(F)(F)F)N1 (configuration not stated),11.3,i,-16.7,88.2*,-0.43
COCCn1cc(C(=O)c2cc(Br)ccc2O)cc(C#N)c1=O,27.2,i,40.0,10.4,-0.05
Cc1onc(-c2ccccc2)c1C(=O)N/N=C/c1cc2c(cc1Br)OCO2,21.4,i,57.1,100.4*,0.29
Cc1nc2c(-c3ccc(F)cc3)c(C)nn2c(C)c1CCC(=O)NC(C)CCc1ccco1 (configuration not stated),9.9,/,/,100.0*,-0.2
CCSc1nnc2nc3[nH]c4c(C)cccc4c3nn12,-0.3,i,-12.5,41.6,/
Cc1cc(C)nc(N2N=C(C(C)(C)C)CC2=O)n1,-4.0,i,-51.9,-5.6,-0.27
Cc1cc(C)cc(NC(N)=S)c1,1.8,i,35.3,-6.3,-0.06
CCOc1ccccc1C(=O)N1CCCCC1C (configuration not stated),-11.9,i,-16.2,-1.1,-0.09
O=C(c1cc2c(F)cccc2s1)N1CCCC1,-16.9,i,/,10.5,-0.28
SMILES,WT yeast gro inh,Autophagy HCS,INS promoter inh,Lmaj promast,Ins promoter up
FC(F)(F)c1cccc(NC(=S)NNC(=S)NCc2ccccc2)c1,9.4,i,-55.8,0.9,-0.76
C=CCn1c(=O)/c(=C/c2ccc(Cl)cc2)s/c1=C(/C#N)c1nnc2n1CCCCC2,18.9,i,/,94.1*,-1.85
Cc1cc(C)n(CCCN2C(=O)c3cccc4cccc(c34)C2=O)n1,56.0,i,-9.1,5.8,0
COc1ccc(S(=O)(=O)N(CC(=O)Nc2ccc(S(=O)(=O)N3CCOCC3)cc2)Cc2ccc(F)cc2)cc1,4.3,i,18.9,97.4*,-1.92
CN(C)CCC(=O)N1c2ccccc2Sc2ccc(Cl)cc21,-10.6,i,/,4.8,-0.27
Cn1ncc([N+](=O)[O-])c1C(=O)n1nnc2ccccc21,-15.8,i,-12.5,0.6,/
CCOC(=O)c1c(-c2ccc(C)o2)csc1NC(=O)CN1CCCCC1,83.3*,i,/,38.5,0.03
CCCOc1ccccc1NC(=O)/C=C/C(N)=O,50.6,i,64.5,100.5*,0.24
CN1CCN(C(c2cccc(Cl)c2)c2ccccc2Cl)CC1 (configuration not stated),23.2,i,-27.8,97.6*,-1.31
Clc1ccccc1Sc1ccc(-c2ccccn2)s1,/,/,/,/,0.27
O=C(O)CCS(=O)(=O)c1nc(-c2cccs2)cc(C(F)(F)F)n1,14.1,i,6.7,2.0,-0.9
COC(=O)c1ccc2c(c1)N(Cc1ccccc1F)C(=O)c1ccccc1S2=O (configuration not stated),19.0,i,/,100.1*,/
O=C(N/N=C\c1ccc(-c2ccccc2[N+](=O)[O-])o1)C1COc2ccccc2O1 (configuration not stated),26.2,i,/,51.6*,-0.19
c1ccc(CSc2ncnc3c2cnn3-c2ccccc2)cc1,5.3,i,18.8,-4.9,-0.7
Cc1nn(-c2ccccc2)c(N)c1N=Nc1ccccc1,23.6,i,/,7.9,-1.14
Cc1nccc2[nH]c(=O)c(C(=O)NC3CCCCC3C)cc12 (configuration not stated),2.3,i,/,99.0*,-0.23
CC(=O)N(Cc1cc2c(C)cc(C)cc2[nH]c1=O)C1CCCCC1,98.5*,i,/,7.8,/
CCOCCCNCC(=O)NCC1CCCCC1,-14.8,i,/,-5.8,0.83
O=C(CCl)Nc1cccc(Oc2ccccc2)c1,0.4,i,66.7,97.9*,1.84
CCCN(CCC)C(=O)Cn1c(=O)n(CCCCC(=O)NC2CCCC2)c(=O)c2ccccc21,0.3,i,26.3,-1.5,0.88
O=C(CN1C(=O)/C(=C\c2cccc(F)c2)Oc2ccccc21)N1CCN(c2ccccn2)CC1,-14.9,i,-21.1,50.4*,-1.19
Cc1cccc(C)c1NC(=O)CSC(=O)c1sc2ccccc2c1Cl,/,/,/,/,-0.25
O=C(N/N=C1\CCCc2ccccc21)c1ccccc1Cl,-12.3,i,/,88.2*,-0.14
Nc1nonc1C(=O)NCCNCc1cc(Br)ccc1OCc1ccc(F)cc1,-23.0,+,/,-1.2,?
CC(C)=CCN1CCNC(=O)C1CC(=O)NCc1nc(C)c(C)s1 (configuration not stated),11.5,i,/,4.3,0.48
Cc1cc(=O)n2[nH]c(CCC(=O)O)nc2n1,/,/,/,/,0.21
COc1ccc(C(=O)NCCNC(C)=O)cc1S(=O)(=O)NCc1ccc(Cl)cc1,-9.4,i,/,0.7,0.96
